PubChem BioAssay AID1159580 (chemical genetic matrix, 2015)
Hit rate of the full screen: of about 5,500 compounds, about 2,000 (36%) were called active. Another 18% or so got no clear call; they are omitted. The list shows a part of the results. A number with no mark means an inactive call. Cut-off read from the data, not from the text of the source: active = normalized growth mostly below about 0.91 (no sharp cut-off); inconclusive = no clear call, values can overlap the other calls; inactive = mostly above about 0.92.

Experiment: chemical genetic growth profiling, strain panel (AID 1159580);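 note: tested at 20 µM; growth read once vehicle control cultures reached saturation at 30 °C; 1 = growth at the plate median or of vehicle wells; lower values mean less growth of the strain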
Conditions: S. cerevisiae deletion strains, growth OD
[1] = locus YAR019C, strain CDC15, hits give low values
[2] = locus YBL105C, strain PKC1, hits give low values
[3] = locus YBR135W, strain CKS1, hits give low values
[4] = locus YBR136W, strain MEC1, hits give low values
[5] = locus YBR160W, strain CDC28, hits give low values
[6] = locus YDL017W, strain CDC7, hits give low values
[7] = locus YDL028C, strain MPS1, hits give low values
[8] = locus YDL101C, strain DUN1, hits give low values
[9] = locus YDL108W, strain KIN28, hits give low values
[10] = locus YDL132W, strain cdc53, hits give low values
[11] = locus YDL214C, strain PRR2, hits give low values
[12] = locus YDR052C, strain DBF4, hits give low values
[13] = locus YDR054C, strain cdc34, hits give low values
[14] = locus YDR226W, strain ADK1, hits give low values
[15] = locus YDR477W, strain SNF1, hits give low values
[16] = locus YER123W, strain YCK3, hits give low values
[17] = locus YER133W, strain GLC7, hits give low values
[18] = locus YFL009W, strain cdc4, hits give low values
[19] = locus YFL029C, strain CAK1, hits give low values
[20] = locus YFR003C, strain YPI1, hits give low values
[21] = locus YFR019W, strain FAB1, hits give low values
[22] = locus YFR028C, strain CDC14, hits give low values
[23] = locus YGR040W, strain KSS1, hits give low values
[24] = locus YGR052W, strain FMP48, hits give low values
[25] = locus YGR092W, strain DBF2, hits give low values
[26] = locus YHR030C, strain SLT2, hits give low values
[27] = locus YHR079C, strain IRE1, hits give low values
[28] = locus YHR082C, strain KSP1, hits give low values
[29] = locus YHR205W, strain SCH9, hits give low values
[30] = locus YIL147C, strain SLN1, hits give low values
[31] = locus YJL095W, strain BCK1, hits give low values
[32] = locus YJL128C, strain PBS2, hits give low values
[33] = locus YJL157C, strain FAR1, hits give low values
[34] = locus YJR016C, strain ILV3, hits give low values
[35] = locus YJR066W, strain TOR1 (second series), hits give low values
[36] = locus YJR066W, strain TOR1, hits give low values
[37] = locus YKL048C, strain ELM1, hits give low values
[38] = locus YKL067W, strain YNK1, hits give low values
[39] = locus YKL101W, strain HSL1, hits give low values
[40] = locus YKL193C, strain SDS22, hits give low values
[41] = locus YKL203C, strain TOR2, hits give low values
[42] = locus YLR113W, strain HOG1, hits give low values
[43] = locus YLR133W, strain CKI1, hits give low values
[44] = locus YLR403W, strain SFP1, hits give low values
[45] = locus YML070W, strain DAK1, hits give low values
[46] = locus YMR001C, strain CDC5, hits give low values
[47] = locus YMR205C, strain PFK2 (second series), hits give low values
[48] = locus YMR277W, strain FCP1, hits give low values
[49] = locus YNL006W, strain LST8, hits give low values
[50] = locus YNL020C, strain ARK1, hits give low values
[51] = locus YNL161W, strain CBK1, hits give low values
[52] = locus YNL183C, strain NPR1, hits give low values
[53] = locus YNL207W, strain RIO2, hits give low values
[54] = locus YNL222W, strain SSU72, hits give low values
[55] = locus YNL307C, strain MCK1 (second series), hits give low values
[56] = locus YOL078W, strain AVO1, hits give low values
[57] = locus YOL136C, strain PFK27, hits give low values
[58] = locus YOR061W, strain CKA2, hits give low values
[59] = locus YOR119C, strain RIO1, hits give low values
[60] = locus YOR231W, strain MKK1, hits give low values
[61] = locus YOR329C, strain SCD5, hits give low values
[62] = locus YPL031C, strain PHO85, hits give low values
[63] = locus YPL153C, strain RAD53, hits give low values
[64] = locus YPL204W, strain HRR25, hits give low values
[65] = locus YPL209C, strain IPL1, hits give low values
[66] = locus YPL256C, strain CLN2, hits give low values
[67] = locus YPR025C, strain CCL1, hits give low values
[68] = locus YPR106W, strain ISR1, hits give low values
[69] = locus YPR111W, strain DBF20, hits give low values
[70] = strain NNK1, hits give low values
[71] = strain TSCII, hits give low values

Q: Which results are given for CS/C(Nc1cccc(C(F)(F)F)c1)=C(/C#N)S(=O)(=O)c1ccc(Cl)cc1?
A: normalized growth [1]: 0.951; normalized growth [2]: 0.945; normalized growth [3]: 0.953; normalized growth [4]: 0.941; normalized growth [5]: 0.948; normalized growth [6]: 0.948; normalized growth [7]: 0.957; normalized growth [8]: 0.953; normalized growth [9]: 0.949; normalized growth [10]: 0.953; normalized growth [11]: 0.96; normalized growth [12]: 0.932; normalized growth [13]: 0.946; normalized growth [14]: 0.931; normalized growth [15]: 0.963; normalized growth [16]: 0.941; normalized growth [17]: 0.971; normalized growth [18]: 0.942; normalized growth [19]: 0.934; normalized growth [20]: 0.944; normalized growth [21]: 0.957; normalized growth [22]: 0.948; normalized growth [23]: 0.947; normalized growth [24]: 0.943; normalized growth [25]: 0.937; normalized growth [26]: 0.996; normalized growth [27]: 0.987; normalized growth [28]: 1.01; normalized growth [29]: 0.914; normalized growth [30]: 0.953; normalized growth [31]: 0.916; normalized growth [32]: 0.935; normalized growth [33]: 0.954; normalized growth [34]: 0.944; normalized growth [35]: 0.95; normalized growth [36]: 0.988; normalized growth [37]: 0.946; normalized growth [38]: 0.972; normalized growth [39]: 0.954; normalized growth [40]: 0.951; normalized growth [41]: 1; normalized growth [42]: 0.882; normalized growth [43]: 0.945; normalized growth [44]: 0.925; normalized growth [45]: 0.962; normalized growth [46]: 0.948; normalized growth [47]: 0.978; normalized growth [48]: 0.956; normalized growth [49]: 0.958; normalized growth [50]: 0.943; normalized growth [51]: 0.94; normalized growth [52]: 0.992; normalized growth [53]: 0.936; normalized growth [54]: 0.957; normalized growth [55]: 0.926; normalized growth [56]: 0.951; normalized growth [57]: 0.915; normalized growth [58]: 0.985; normalized growth [59]: 1.01; normalized growth [60]: 0.94; normalized growth [61]: 0.951; normalized growth [62]: 0.956; normalized growth [63]: 0.973; normalized growth [64]: 0.911; normalized growth [65]: 0.943; normalized growth [66]: 0.981; normalized growth [67]: 0.946; normalized growth [68]: 0.954; normalized growth [69]: 0.949; normalized growth [70]: 0.947; normalized growth [71]: 0.942

Q: Which normalized growth [1] does the source give for N#C/C(=N/Nc1cccc(C(F)(F)F)c1)C(=O)c1csc(-c2cccnc2)n1 here?
A: The normalized growth was 0.96.

Q: And the normalized growth [2]?
A: The normalized growth was 0.958.

Q: And the normalized growth [3]?
A: The normalized growth was 0.955.

Q: What about the normalized growth [4] of the same compound?
A: The normalized growth was 0.962.

Q: And the normalized growth [5]?
A: The normalized growth was 0.961.

Q: What about the normalized growth [6] of the same compound?
A: The normalized growth was 0.96.

Q: And the normalized growth [7]?
A: The normalized growth was 0.962.

Q: What about the normalized growth [8] of the same compound?
A: The normalized growth was 0.964.

Q: And the normalized growth [9]?
A: The normalized growth was 0.963.

Q: What about the normalized growth [10] of the same compound?
A: Its normalized growth is 0.964.

Q: And the normalized growth [11]?
A: Its normalized growth is 0.83.

Q: And the normalized growth [12]?
A: Its normalized growth is 0.945.

Q: What about the normalized growth [13] of the same compound?
A: Its normalized growth is 0.939.

Q: What about the normalized growth [14] of the same compound?
A: The normalized growth was 0.963.

Q: And the normalized growth [15]?
A: The normalized growth was 0.762.

Q: And the normalized growth [16]?
A: The normalized growth was 0.56 (active).

Q: And the normalized growth [17]?
A: The normalized growth was 0.883.

Q: What about the normalized growth [18] of the same compound?
A: The normalized growth was 0.96.

Q: And the normalized growth [19]?
A: Its normalized growth is 0.955.

Q: What about the normalized growth [20] of the same compound?
A: Its normalized growth is 0.961.

Q: What about the normalized growth [21] of the same compound?
A: Its normalized growth is 0.364 (active).

Q: What about the normalized growth [22] of the same compound?
A: Its normalized growth is 0.967.

Q: What about the normalized growth [23] of the same compound?
A: The normalized growth was 0.832.

Q: And the normalized growth [24]?
A: Its normalized growth is 0.566 (active).

Q: What about the normalized growth [25] of the same compound?
A: Its normalized growth is 0.297 (active).

Q: What about the normalized growth [26] of the same compound?
A: Its normalized growth is 0.115 (active).

Q: And the normalized growth [27]?
A: The normalized growth was 0.139 (active).

Q: And the normalized growth [28]?
A: The normalized growth was 0.292 (active).

Q: And the normalized growth [29]?
A: Its normalized growth is 0.75.

Q: What about the normalized growth [30] of the same compound?
A: The normalized growth was 0.96.

Q: What about the normalized growth [31] of the same compound?
A: Its normalized growth is 0.232 (active).

Q: What about the normalized growth [32] of the same compound?
A: Its normalized growth is 0.923.

Q: What about the normalized growth [33] of the same compound?
A: Its normalized growth is 0.802.

Q: And the normalized growth [34]?
A: Its normalized growth is 0.954.

Q: And the normalized growth [35]?
A: The normalized growth was 0.578 (active).

Q: What about the normalized growth [36] of the same compound?
A: The normalized growth was 0.343 (active).

Q: And the normalized growth [37]?
A: The normalized growth was 0.632 (active).

Q: What about the normalized growth [38] of the same compound?
A: Its normalized growth is 0.854.

Q: And the normalized growth [39]?
A: The normalized growth was 0.534 (active).

Q: What about the normalized growth [40] of the same compound?
A: Its normalized growth is 0.959.

Q: What about the normalized growth [41] of the same compound?
A: Its normalized growth is 0.763.

Q: And the normalized growth [42]?
A: Its normalized growth is 0.34 (active).

Q: And the normalized growth [43]?
A: Its normalized growth is 0.711 (active).

Q: What about the normalized growth [44] of the same compound?
A: Its normalized growth is 0.776.

Q: And the normalized growth [45]?
A: The normalized growth was 0.578 (active).

Q: And the normalized growth [46]?
A: The normalized growth was 0.964.

Q: What about the normalized growth [47] of the same compound?
A: The normalized growth was 0.807.

Q: And the normalized growth [48]?
A: The normalized growth was 0.955.

Q: And the normalized growth [49]?
A: The normalized growth was 0.961.

Q: And the normalized growth [50]?
A: The normalized growth was 0.626 (active).

Q: And the normalized growth [51]?
A: Its normalized growth is 0.956.

Q: And the normalized growth [52]?
A: The normalized growth was 0.46 (active).

Q: What about the normalized growth [53] of the same compound?
A: The normalized growth was 0.941.

Q: And the normalized growth [54]?
A: The normalized growth was 0.96.

Q: What about the normalized growth [55] of the same compound?
A: The normalized growth was 0.461 (active).

Q: What about the normalized growth [56] of the same compound?
A: The normalized growth was 0.955.

Q: And the normalized growth [57]?
A: Its normalized growth is 0.529 (active).

Q: What about the normalized growth [58] of the same compound?
A: Its normalized growth is 0.85.

Q: What about the normalized growth [59] of the same compound?
A: Its normalized growth is 0.838.

Q: And the normalized growth [60]?
A: Its normalized growth is 0.198 (active).

Q: What about the normalized growth [61] of the same compound?
A: The normalized growth was 0.966.

Q: What about the normalized growth [62] of the same compound?
A: Its normalized growth is 0.484 (active).

Q: And the normalized growth [63]?
A: Its normalized growth is 0.317 (active).

Q: And the normalized growth [64]?
A: The normalized growth was 0.464 (active).

Q: And the normalized growth [65]?
A: Its normalized growth is 0.957.

Q: And the normalized growth [66]?
A: Its normalized growth is 0.236 (active).

Q: And the normalized growth [67]?
A: Its normalized growth is 0.956.

Q: What about the normalized growth [68] of the same compound?
A: Its normalized growth is 0.971.

Q: What about the normalized growth [69] of the same compound?
A: The normalized growth was 0.958.

Q: What about the normalized growth [70] of the same compound?
A: The normalized growth was 0.95.

Q: And the normalized growth [71]?
A: The normalized growth was 0.954.
